# Results filed as inconclusive are left out. A call without a number means that no potency is given here. Calls of active or inactive are those of the source. The call rests on the fitted dose curve.
# Target: Retinoic acid receptor RXR-alpha (Homo sapiens) (UniProt P19793)
# Assay: qHTS assay for small molecule agonists of retinoid X receptor alpha signaling (AID 588544)
# Details: HEK293T RXRa-UAS-bla, beta-lactamase reporter, 18 h; series mostly up to 76.7 µM
# From the text: NIH Chemical Genomics Center [NCGC] U.S. Environmental Protection Agency [EPA] National Institutes of Environmental Health Sciences [NIEHS] National Toxicology Program [NTP] NCGC Assay Overview The Retinoid X receptor (RXR), a nuclear hormone receptor is expressed in liver, spleen, placenta, epidermis, central nervous system. These receptors are able to form homo and heterodimers with other nuclear receptors and due to this heterodimerizing ability, RXR functions as master regulators producing diverse physiological effects. Three subtypes of RXR exist; alpha, beta and gamma. Retinoid X receptor alpha (RXR-alpha) has potential roles in metabolic signaling pathways, skin alopecia, dermal cysts, cardiac development, insulin sensitization etc. Therefore screening environmental chemicals on RXR-alpha signaling can be used for the studies focused on such therapeutic applications.
# NCGC Assay Protocol Summary Using a beta-lactamase reporter-gene under control of Retinoid X receptor--alpha (RXR-alpha) response element, a cell-based assay [GeneBLAzer (RXR-alpha -UAS-bla assay developed by Invitrogen] was used to measure RXR-alpha ligands signaling. GeneBLAzer RXR-alpha -UAS-bla HEK293T cells were used with assay medium containing 2% charcoal-stripped FBS. The assay was performed in clear bottom black Greiner 1536-well plates. 9-cis-retinoic acid was used in the screen as the positive control. Library compounds were measured for their ability to stimulate the reporter gene activity. Compounds were screened in a titration series in 1536-well format. The fluorescence intensity (405 nm excitation, 460/530 nm emission) was measured using an EnVision plate reader. Data was normalized relative to 9-cis-retinoic acid control (500 nM, 100%), and DMSO only wells (basal, 0%). Concentration-response titration points for each compound were fitted to the Hill equation yielding concentrations of half-maximal stimulation (EC50) and maximal response (efficacy) values. qHTS protocol for RXR-alpha beta-lactamase assay in agonist mode [Step] [Parameter] [Value] [Description] 1. Reagent; 6 uL; 2500 cells/well 2. Incubation; 37 C for 4 hrs 3. Compounds; 23 nL; 0.59 nM to 92 uM 4. Controls (9-cis-retinoic acid); 23 nL, - One column with dose response, start 38 uM, 1:3 dilutions in duplicates - Final concentrations of 500 nM and 50 nM in two columns 5. Incubation; 37 C for 18 hrs 6. Detection reagent; 1 uL of CCF4-dye 7. Incubation; RT for 2 hrs 8. Detection; Fluorescence; Envision plate reader
# Chain of Retinoic acid receptor RXR-alpha (Homo sapiens) (P19793 whole entry, looked up): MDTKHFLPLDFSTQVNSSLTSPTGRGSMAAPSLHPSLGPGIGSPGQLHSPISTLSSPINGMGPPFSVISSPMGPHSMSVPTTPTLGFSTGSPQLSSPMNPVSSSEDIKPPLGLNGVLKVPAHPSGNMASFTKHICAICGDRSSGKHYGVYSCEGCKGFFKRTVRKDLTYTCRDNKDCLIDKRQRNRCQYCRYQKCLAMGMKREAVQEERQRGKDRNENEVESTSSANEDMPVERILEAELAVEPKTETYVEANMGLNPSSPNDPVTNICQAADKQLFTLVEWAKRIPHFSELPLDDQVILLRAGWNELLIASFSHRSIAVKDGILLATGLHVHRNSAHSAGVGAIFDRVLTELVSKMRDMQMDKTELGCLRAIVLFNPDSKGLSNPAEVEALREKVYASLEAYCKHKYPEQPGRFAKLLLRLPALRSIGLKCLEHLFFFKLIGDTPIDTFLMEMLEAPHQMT
row,SMILES,Potency
1,ClCC1CO1 (stereo not given),inactive
2,CCCCCCCCOC(=O)c1ccccc1C(=O)OCCCCCCCC,inactive
3,ClC=C(Cl)Cl,inactive
4,O=C/C=C/c1ccccc1,inactive
5,CC(C)CCON=O,inactive
6,O=C(NCNC(=O)NC1C(=O)NC(=O)N1CO)NC1C(=O)NC(=O)N1CO (stereo not given),inactive
7,C[C@H]1CCC[C@H](O)CCCCCc2cc(O)cc(O)c2C(=O)O1,inactive
8,C=CCN=C=S,inactive
9,O=C(O)C(Cl)(Cl)Cl,inactive
10,S=C=S,inactive
11,C[C@]12CCC(=O)C[C@@H]1CC[C@@H]1[C@@H]2CC[C@]2(C)[C@@H](O)CC[C@@H]12,7.94 µM (active)
12,O=Cc1ccco1,inactive
13,CCOC(=O)c1ccccc1C(=O)OCC,inactive
14,NNC(N)=O,inactive
15,ClC(Cl)(Cl)Cl,inactive
16,ClC1C(Cl)C(Cl)C(Cl)C(Cl)C1Cl (stereo not given),inactive
17,CCOP(=O)(OCC)O/C(=C/Cl)c1ccc(Cl)cc1Cl,inactive
18,O=C1CCO1,inactive
19,[O]=[Cd],inactive
20,COc1ccc2c(c1OC)C(=O)OC2C1c2cc3c(cc2CCN1C)OCO3 (stereo not given),inactive
21,O=CC=O,inactive
22,CCCCCl,inactive
23,Clc1ccccc1Cl,inactive
24,Oc1cc(Cl)c(Cl)cc1Cl,inactive
25,CCCSP(=O)(OCC)SCCC,inactive
26,CC(C)(C)c1cc(O)ccc1O,inactive
27,O=[N+]([O-])c1ccccc1,inactive
28,O=c1[nH]c(=O)n(Cl)c(=O)n1Cl,inactive
29,O=C1C=CC(=O)C=C1,inactive
30,N#CN,inactive

# Source: PubChem BioAssay (NCATS)
